Results from PMC4552634, “A New Set of Chemical Starting Points with Plasmodium falciparum Transmission-Blocking Potential for Antimalarial Drug Discovery” (PLoS ONE, 2015).
Out of some 13,000 compounds screened, about 3,200 (25%) showed an effect of 50% or more. The list shows a part of the results.

system: P. falciparum stage V gametocytes; design: BacTiter-Glo ATP luminescence viability of purified stage V gametocytes in 384-well plates, per cent inhibition versus DMSO; details: 48 h, 5 µM; inhibitor

SMILES | % Inhibition [%]
CCNCc1ccc(-c2cccc(-c3nc4ccccc4[nH]3)c2)cc1 [TCMDC-132568] | 85.38
CCN(CC)CCNc1ccnc2[nH]c3ccc([N+](=O)[O-])cc3c12 [TCMDC-131978] | 4.282
COc1c(F)ccc2ncc(Cl)c(CCN3CCC(NCc4ccc5c(n4)NC(=O)CS5)CC3)c12 [TCMDC-141955] | 54.36
Cc1c[nH]c2cc(/C=C/C(=O)NC3CCC(CCN4CCc5ccc(C#N)cc5CC4)CC3)ccc12 (stereo not shown) [TCMDC-139663] | 21.27
CC(C)CNCc1cccc(-c2ccccc2CN(C(=O)NCCc2ccccc2)C2CCN(Cc3ccccc3)CC2)c1 [TCMDC-140608] | 89.6
N#Cc1c(F)cc(N2CCC(NCC[C@H](N)Cc3ccc(F)c(F)c3)CC2)cc1F [TCMDC-132121] | 103.9
Cc1ccc(-n2c(=O)c3cccnc3n2CC(=O)Nc2cccc(C)c2C)cc1 [TCMDC-125161] | 23.17
CC1(C)N=C(N)N=C(N)N1OCCCc1ccccc1 [TCMDC-131689] | 3.846
Cn1nc(-c2ccccc2F)c2cc(C(=O)Nc3cccnc3)sc21 [TCMDC-123581] | -8.367
COc1cc(CCN(C)Cc2ccc(OC)c(OC)c2)ccc1NC(=O)c1cccc2c(=O)c3cccc(F)c3[nH]c12 [TCMDC-131854] | 37.94
C[C@@H]1CC[C@H](NC(=O)[C@H](CC2CCCC2)NC(=O)N2CCNCC2)C(=O)CN1S(=O)(=O)c1ccccn1 [TCMDC-141571] | 57.62
Cc1cc(-c2cc(-c3ccc(OCCN(C)C)cc3)[nH]c2-c2ccc3c(c2)CCC3=NO)ccn1 [TCMDC-141302] | 25.92
COc1cccc(C(=O)Nc2sc3c(c2C(N)=O)CCCC3)c1OC [TCMDC-123542] | -31.1
Cc1ccc(S(=O)(=O)NC2CCN(c3ccnc4cc(Cl)ccc34)C2)cc1 (stereo not drawn) [TCMDC-133652] | 11.61
O=C(NCCc1ccc(Cl)c(Cl)c1)C1CCCN(C(=O)c2ccc(O)c(-c3ccc(Cl)c(Cl)c3)c2)C1 (stereo not shown) [TCMDC-140892] | -3.917
CN(C)CCN(C)C(=O)c1cc(-c2ccncc2)c(-c2ccc(Cl)c(O)c2)o1 [TCMDC-141393] | -25.23
Cc1cccc2[nH]c(-c3ccc(-c4ccc(NC(=O)NCc5ccc(F)cc5)cc4)cc3)nc12 [TCMDC-133302] | 17.3
CCCCN(CCCC)C(=Nc1cccc(Cl)c1Cl)Nc1ccc(C#N)cc1O [TCMDC-140226] | -14.17
O=C(NCc1ccc(F)cc1)Nc1cccc(-c2ccc(-c3nc4ccccc4[nH]3)cc2)c1 [TCMDC-133300] | 7.874
